# Shown are actives, neighbours in structure and some others; about 11% of the full set was active somewhere.
# MCF10A rereplic: inducers of DNA re-replication in MCF 10A breast cells. MCF 10A DNA re-replication, Hoechst nuclear intensity, 48 h. Potency, µM (highest dose often 46.1 µM), inactives show top-dose activity, positive = re-replication, usual class: activators. AID 624296. hit rate 2.9% among 350,000; note: potency is the fitted concentration of half-maximal effect; % of control where 0% means no effect; nearly all actives have a fitted effect of over 50% in size
# IL1B secr inh: inhibitors of inflammasome signaling (IL-1 beta secretion) | THP-1 LPS/ATP IL-1B secretion, AlphaLISA, 16 h; hits give low values | activity change, % at 57.5 µM | hit rate 4.7% among 360,000 | AID 743279; in the data active = activity change below about -50%; inconclusive = mostly about -30% to -49%; note: % is set by controls: 0 for no effect and ±100 for the full control effect
#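 THP-1 cells pretreated 1 hr with compounds (up to 57.5 uM final), then stimulated with LPS (250 ng/mL final) plus ATP (1.25 mM final); secreted IL-1B measured by AlphaLISA after 16 hr, decreased signal indicating inhibition.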
# VP16 counter: inhibits Gal4-VP16 luciferase reporter, ROR gamma counter-screen | Drosophila S2 Gal4-VP16 UAS-luciferase, luminescence, 20 h | Potency, µM (highest dose often 53.6 µM), for inactives: top-dose activity, negative = inhibition, actives largely listed as inhibitors | hit rate 3.5% among 310,000 | AID 2546;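 note: Gal4-VP16 expression switched on by copper sulfate through the metallothionein promoter; potency is the fitted concentration of half-maximal effect; % is set by controls: 0 for no effect and ±100 for the full control effect; nearly all actives have a fitted effect of over 50% in size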
# RORgamma inh: blocks mouse ROR gamma transcriptional activity; Potency, µM (doses to about 53.6 µM), inactives show top-dose activity change, negative = inhibition, usual class: inhibitors; Drosophila S2 Gal4-RORgamma UAS-luciferase reporter, 20 h; hit rate 5.4% among 310,000; P51450; note: potency is the fitted concentration of half-maximal effect; % is set by controls: 0 for no effect and ±100 for the full control effect; nearly all actives have a fitted effect of over 60% in size
# Target sequence (P51450 whole entry, looked up, the tested form may be a part): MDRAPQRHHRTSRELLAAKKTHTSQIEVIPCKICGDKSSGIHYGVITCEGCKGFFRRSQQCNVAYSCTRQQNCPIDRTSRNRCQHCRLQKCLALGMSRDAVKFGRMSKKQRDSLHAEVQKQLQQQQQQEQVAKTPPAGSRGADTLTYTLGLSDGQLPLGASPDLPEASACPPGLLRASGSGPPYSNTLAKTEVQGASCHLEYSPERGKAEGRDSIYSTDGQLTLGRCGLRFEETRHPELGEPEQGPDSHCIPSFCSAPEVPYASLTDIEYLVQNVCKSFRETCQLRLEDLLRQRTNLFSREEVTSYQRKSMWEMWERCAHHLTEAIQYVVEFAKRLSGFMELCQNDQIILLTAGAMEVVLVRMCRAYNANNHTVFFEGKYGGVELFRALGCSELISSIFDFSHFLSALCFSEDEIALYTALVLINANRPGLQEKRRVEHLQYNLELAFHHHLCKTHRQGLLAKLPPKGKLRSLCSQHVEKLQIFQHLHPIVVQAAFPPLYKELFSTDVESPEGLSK
#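 In this cell-based reporter format, copper sulfate (700 uM final) drives Gal4–ROR gamma fusion expression from a metallothionein promoter in Drosophila Schneider cells; compounds preincubated 1 hr, reporter read after 20 hr at ambient temperature.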
# SW480 rerep: induces DNA re-replication in SW480 colon adenocarcinoma cells; hit rate 1.8% among 340,000; Potency, µM (highest dose often 46.1 µM), for the others: at the highest dose re-replication activation, usual class: activators; SW480 DNA re-replication, Hoechst DNA content imaging, 48 h; note: potency is the fitted concentration of half-maximal effect; % of control where 0% means no effect; nearly all actives have a fitted effect of over 55% in size
#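 250 cells/well; 23 nL cpd via pin tool; 48 hr, 37 C, 5% CO2; Hoechst 40 min; imager read of total nuclear intensity, ex 405/em 500-530 nm.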
# Active calls of the source: *; ? = inconclusive; / = no result given; [ ] = remark or other dose. Unless noted, calls come from the whole dose curve; as a rule, active = well fitted curve in the direction sought with a large enough effect; inconclusive = small, poorly fitted or top-dose-only effect, or another doubt; inactive = no such curve, though single readings can be large; an effect the other way counts as inactive or inconclusive.
SMILES,MCF10A rereplic,IL1B secr inh,VP16 counter,RORgamma inh,SW480 rerep
O=C(NNC(=S)Nc1cccc(C(F)(F)F)c1)c1ccccc1Cl,21%,?,10µM*,13µM*,5%
O=S(=O)(Nc1nc2ccccc2nc1N1CCc2ccccc2C1)c1ccc(Br)cc1,15µM*,13,?,7.9µM*,0%
C/C(=N\N=C(N)N)c1ccc(Cl)c(Cl)c1,?,-103*,7%,16%,?
O=C(Nc1nccs1)C1(S(=O)(=O)c2ccc(Cl)cc2)CC1,-4%,-9,?,7.1µM*,2%
NC(N)=N/N=C/c1ccc(OCc2ccccc2)cc1,1%,-83*,10µM*,-32%,0%
COc1cc([N+](=O)[O-])ccc1NC(=S)NC(=O)CC(C)(C)C,-13%,4,-6%,10µM*,-45%
CCCN1C(=O)/C(=C2\SC(N3CCCCC3)=NC2=O)c2ccccc21,21%,-55*,-13%,-20%,2%
CC(=O)c1ccc(S(=O)(=O)N(C)CC(=O)Nc2ccc(C)cc2)cc1,13%,0,/,/,11%
CC(=O)NC(=S)Nc1cccc([N+](=O)[O-])c1,?,-30,16%,?,2%
N#Cc1ccc(CN2CCCC3(CCN(S(=O)(=O)c4ccccc4)CC3)C2)cc1,/,/,-8%,9%,/
O=C(NN1C(=O)C2C(C1=O)C1C=CC2C12CC2)c1cccc(Cl)c1 (configuration not stated),-4%,25,3%,11%,-1%
Cc1ccc[n+](/C(=C\C(=C=[N-])C#N)C(=O)c2ccc(Cl)cc2)c1,-2%,7,?,18µM*,0%
N[C@@H](CO)C(=O)O,/,/,-1%,-1%,/
O=C(Nc1ccc(Cl)cc1)Nc1ccccc1C(=O)O,25%,0,11µM*,7.1µM*,?
CNC(=O)C(=O)Nc1nc(C23CC4CC(CC(C4)C2)C3)cs1,?,-22,12%,-42%,?
O=S(=O)(NCc1ccccn1)c1cccc2nsnc12,-1%,22,?,7.9µM*,0%
CC(C)N(C(=O)CSc1nn2c(=O)c(C(C)(C)C)nnc2s1)c1ccccc1,-1%,-50*,-17%,0%,4%
CC1(C)Cc2c(sc3nc(SCC(=O)O)[nH]c(=O)c23)CO1,2%,-8,2%,15%[10 µM],-2%
Cc1cc(C)c2c(c1)SC1=NC(c3ccccc3)(C(F)(F)F)NC(=O)N12 (configuration not stated),10%,-56*,13%,28%,-4%
CCCCC(=O)NC(c1ccc(Cl)cc1Cl)c1ccc2cccnc2c1O (configuration not stated),?,179,3.2µM*,3.2µM*,1.2µM*
CCc1nc2c(OCC3COc4ccccc4O3)cccn2c1N(C)C(=O)c1cccc(OC)c1 (configuration not stated),/,-11,/,/,/
O=C(Nc1ccccc1N1CCCCC1)c1ccc(F)cc1,19%,23,9%,0%,-4%
CCOc1ccccc1NC(=O)c1nc(S(=O)(=O)Cc2ccccc2)ncc1Cl,4.1µM*,-97*,4.5µM*,10µM*,27%
COc1ccc(NC(=O)C2(C)CCN2C(=O)CC2CCCC2)cc1OC (configuration not stated),/,-2,/,/,/
CCCCOC(=O)Nc1ccc(S(=O)(=O)Nc2onc(C)c2C)cc1,-5%,40,-6%,-10%,-4%
SMILES,MCF10A rereplic,IL1B secr inh,VP16 counter,RORgamma inh,SW480 rerep
c1ccc(CN2CCC(=NNc3nc4ccccc4[nH]3)CC2)cc1,?,120,-25%,22µM*,23µM*
COC(=O)/C(=C1/Oc2cc(C)oc(=O)c2S1)C(F)(F)F,5.8µM*,-102*,1.1µM*,0.71µM*,12µM*
COc1ccc(-c2ccc(SCC(=O)NCc3ccc4c(c3)OCO4)nn2)cc1OC,?,-95*,-16%,7%,?
CCOC(=O)c1sc2nc(OCc3cccnc3)cc(C)c2c1N,/,-50*,/,/,/
Cc1cc(OCc2cc(C(=O)N(C)C(C)c3ccccn3)no2)cc(C)c1Cl (configuration not stated),?,-12,?,?,-12%
O=C(CCCOc1ccc(Cl)cc1Cl)NCCCn1ccnc1,1%,7,1%,17%,-5%
C=CCN(c1ccccc1)S(=O)(=O)c1cccc(C(=O)Nc2cccc(C)n2)c1,25%,-15,/,/,6%
CC(=O)Nc1nc2ccccc2n1CCOc1ccccc1Cl,21%,27,1.3µM*,0.79µM*,16%
CCCCNC(=O)NS(=O)(=O)c1ccc(C(=O)O)cc1,/,/,5%,-13%,/
CC1=NN(C(N)=S)C(=O)C1N=Nc1c(C)cc(C)cc1C (configuration not stated),?,12,1.8µM*,0.5µM*,-13%
COc1ccccc1OCCNC(=O)CN1C(=O)NC2(CCCCC2)C1=O,8%,14,/,/,-23%
CC(C)C[C@H]1CNC(=S)N1C[C@H]1CCCN1C[C@H](Cc1ccc(O)cc1)N1C[C@H](CC(C)C)N(CCc2ccccc2)C1=S,/,-63*,/,/,/
COc1ccc(-c2nc(CS(=O)CC(=O)NCc3ccco3)c(C)o2)cc1 (configuration not stated),15%,-6,-1%,-23%,-1%
COc1ccc(N/C(N)=N/c2nc(C)cc(=O)[nH]2)cc1,1%,21,-8%,3%,-3%
Cc1cc2c(c(C)c1Cl)C(c1ccc3c(c1)OCO3)CC(c1ccccc1)O2 (configuration not stated),/,/,5%,2%,/
CC1OC(n2cc(F)c(=O)[nH]c2=O)C(O)C1O (configuration not stated),/,/,-1%,-20%,/
N#C/C(=C\c1ccc(-c2ccc(F)cc2)o1)C(=O)Nc1nc(-c2cccs2)cs1,?,0,1%,21%,-4%
NCCCCCCNS(=O)(=O)c1ccc2c(Cl)cccc2c1,/,/,28µM*,?,/

# Assay outcomes (PubChem)
